“And” between values parts separate entries of the source, which are not always exact repeats. Equal entries are not always repeated. Records with an inconclusive call do not appear. Where a structure was tested more than once in an assay, its records may differ in their call. The source made the active and inactive calls. Unless noted, calls follow the shape of the dose curve; as a rule, active = well fitted inhibition curve with a large enough effect; inconclusive = small, poorly fitted or top-dose-only effect; inactive = no such curve, though single readings can be large or run the other way.
Legend:
[1] = qHTS profiling of the MIPE4 collection as inhibitors of Plasmodium falciparum (DD2) proliferation (AID 743345; call rule not given here); details: P. falciparum Dd2 in erythrocytes, SYBR Green DNA, 72 h; at 28.5 µM (top of the series) unless noted
How it was run: (§1)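 Parasite DNA was quantified by SYBR Green I fluorescence (ex 485, em 535 nm) after overnight lysis in saponin/Triton buffer at room temperature. Cultures at 0.3% parasitemia and 2.5% hematocrit were first exposed to compound for 72 h at 37 C; signals were normalised to artemisinin (0.29 uM) and vehicle wells.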

[2] = qHTS profiling of the MIPE4 collection as inhibitors of Plasmodium falciparum (DD2) proliferation (Rep 2) (AID 743346; call rule not given here); details: P. falciparum Dd2 in erythrocytes, SYBR Green DNA, 72 h; at 28.5 µM (top of the series) unless noted
How it was run: as §1

[3] = qHTS profiling of the MIPE4 collection as inhibitors of Plasmodium falciparum (HB3) proliferation (AID 743347; call rule not given here;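 also: plate controls were DMSO vehicle wells for no effect and artemisinin wells for full effect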); details: P. falciparum HB3 in erythrocytes, SYBR Green DNA, 72 h; at 28.5 µM (top of the series) unless noted
How it was run: as §1

[4] = High-throughput drug toxicity screening in the BPDCN cell line Gen2.2 (AID 1224824; call rule not given here;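 also: cells exposed to compounds for 48 h before reading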); details: Gen2.2 BPDCN cells; at 45.8 µM (top of the series) unless noted
How it was run: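 Readout is ATP luminescence from Gen2.2 cells after two days of drug exposure in serum-containing medium at 37 °C. Values express percent activity, with vehicle defining full signal and 9.2 uM bortezomib defining zero.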

[5] = High-throughput drug toxicity screening in the BPDCN cell line Cal-1 (AID 1224825; call rule not given here;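 also: cells exposed to compounds for 48 h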); details: Cal-1 BPDCN cell viability, qHTS; at 45.8 µM (top of the series) unless noted
How it was run: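 Viability of the BPDCN line Cal-1 is measured as ATP-based luminescence (CellTiter-Glo) following 48 h incubation with compounds. Percent activity uses DMSO-treated wells as 100% and 9.2 uM bortezomib as 0%.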

[6] = qHTS assay for measurement of the activity of small molecule inhibitors on Zika virus induced Caspase-3 activity in human iPSC derived neural progenitor cells (hNPCs) (AID 1224857); also: nearly all actives have a fitted effect of over 65% in size; also: potency is read from the fitted curve at half-maximal effect
How it was run: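 Percent inhibition of virus-induced caspase-3/7 luminescence (Caspase-Glo), scaled between uninfected cells and Zika-infected cells. hNPCs received compound 1 hr before ZIKV at 2 FFU/cell, with 6 hours infection at 37 C.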

[7] = qHTS assay for measurement of the activity of small molecule inhibitors on Zika virus induced Caspase-3 activity in human astrocytoma cells (AID 1224859);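 also: plate controls were ZIKV-infected untreated cells for no effect and uninfected cells for full effect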
How it was run: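 Luminescent caspase-3/7 read-out (30 min reagent, room temperature) in human SNB-19 cells infected 6 h with ZIKV (2 FFU/cell) after 1 h compound pre-incubation; Data were normalised to uninfected and infected wells.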

[8] = qHTS Screen of the MIPE 4.0 Collection Against Ewings Sarcoma (RDES) (AID 1259252); also: nearly all actives have a fitted effect of over 35% in size; also: potency is read from the fitted curve at half-maximal effect
How it was run: (§2)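 Measured: ATP luminescence (CellTiter-Glo) 10 min after reagent addition, following 48 h drug treatment. Relative luciferase units converted to percent activity, with no-cell wells as full and DMSO wells as zero inhibition.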

[9] = qHTS Screen of the MIPE 4.0 Collection Against Ewings Sarcoma (TC71) (AID 1259253); also: nearly all actives have a fitted effect of over 40% in size; also: potency is read from the fitted curve at half-maximal effect
How it was run: as §2

[10] = qHTS Screen of the MIPE 4.0 Collection Against Ewings Sarcoma (EW8) (AID 1259255); also: nearly all actives have a fitted effect of over 35% in size; also: potency is read from the fitted curve at half-maximal effect;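 as to viability: 100% = DMSO-treated cells and 0% = medium-only wells without cells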
How it was run: as §2

Compound | parasite growth remaining, % of DMSO control (lower = more inhibition) [1] [%] | parasite growth, % of control (lower = inhibition) [2] | growth, % of control [3] [%] | cell viability, % of control (lower = more cytotoxic) [4] | viability (% of control) [5] | Potency [6] | Potency [7] | Potency [8] | Potency [9] | Potency [10]
COc1ccc2cc([C@H](C)C(=O)O)ccc2c1 | 100 | 91% | 102 | 127% | 135% | inactive | inactive | inactive | inactive | inactive
O=C(O)c1cc(=O)c2c(OCC(O)COc3cccc4oc(C(=O)O)cc(=O)c34)cccc2o1 | 96.7 | 106% | 81 | 106% | 115% | inactive | inactive | inactive | inactive | inactive
COc1ccccc1N1CCN(CCN(C(=O)C2CCCCC2)c2ccccn2)CC1 | 78.2 | 40.7% | 83.7 | 39.9% | 80.8% | inactive | inactive | inactive | inactive | inactive
CNC[C@@H](O)[C@@H](O)[C@H](O)[C@H](O)CO | 123 | 82.7% | 75.9 | 216% | 115% | inactive | inactive | inactive | inactive | inactive
Oc1ccc(OCc2ccccc2)cc1 | 123 | 83.5% | 89.5 | 226% | 18.2% | inactive and 11.8 µM (active) | inactive | 2.35 µM (active) | 9.35 µM (active) | 4.18 µM (active)
O=c1cc(N2CCOCC2)oc2c(-c3ccccc3)cccc12 | 96 | 78.4% | 36.7 | 13.3% | 36.2% | inactive | inactive | 13.2 µM (active) | 18.7 µM (active) | 18.7 µM (active)
C[C@@H](c1ncncc1F)[C@](O)(Cn1cncn1)c1ccc(F)cc1F |  |  |  | 56.5% | 55.6% | inactive | inactive | inactive | inactive | 
O=P(O)(O)C(O)(Cn1ccnc1)P(=O)(O)O |  | 94.2% [at 9.64 µM] |  | 109% [at 23.2 µM] | 108% [at 23.2 µM] | inactive | inactive | inactive | inactive | inactive
NNc1nncc2ccccc12 | 92.8 | 116% | 95.2 | 166% | 104% | inactive | inactive | inactive | inactive | inactive
O=Nc1c(-c2c(O)[nH]c3cc(Br)ccc23)[nH]c2ccccc12 | 6.11 | 3.69% | 1.37 | 1.04% | 1.62% | inactive | inactive | 3.32 µM (active) | 7.43 µM (active) | 4.18 µM (active)
